KB-3-1 tox = KB-3-1 parental cell cytotoxicity; KB-3-1 viability, CellTiter-Glo ATP luminescence, 72 h; Potency, µM (highest dose often 46.1 µM), usual class: cytotoxic; 1.4% of 400,000 active; also: % is scaled to controls: 0 for no effect and ±100 for the full control effect; nearly all actives have a fitted effect of over 60% in size
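Cytotoxicity in the drug-sensitive parental line KB-3-1 was scored as loss of CellTiter-Glo luminescence following 72 h incubation with compound. Values come from curve fitting of normalized concentration-response data.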
RGS4 inhibitor = inhibitors of human regulator of G protein signaling 4; P49798; Transcreener GDP fluorescence polarization, RGS4-accelerated GTP hydrolysis; AID 504845; Potency, µM (doses to about 114 µM), for inactives: at the top dose activity change, negative = inhibition, usual class: inhibitors; 0.039% of 390,000 active; also: % is scaled to controls: 0 for no effect and ±100 for the full control effect; nearly all actives have a fitted effect of over 75% in size
Target sequence (P49798 whole entry, looked up): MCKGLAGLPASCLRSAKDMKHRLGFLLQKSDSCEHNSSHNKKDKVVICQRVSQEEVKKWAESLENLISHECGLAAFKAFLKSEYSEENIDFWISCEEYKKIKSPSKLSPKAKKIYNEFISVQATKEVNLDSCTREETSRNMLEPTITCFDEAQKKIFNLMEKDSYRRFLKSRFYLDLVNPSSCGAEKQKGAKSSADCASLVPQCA
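MLSMR compounds (23 nl, pin-transferred) preincubated 10 min at room temperature with a 500nM (2x) first reagent, then RGS4 at 900nM (2x) plus Transcreener GDP mix added; fluorescence polarization (620/688 nm) read before and after 90 min at 30 °C.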
PTAP TSG101 blk = blocks PTAP/TSG101 interaction to inhibit HIV-1 budding. Q99816. Fluorescence polarization, FITC-PTAP peptide / Tsg101 binding. Potency, µM (series often up to 115 µM), for the others: at the highest dose activity change, negative = inhibition, usual class: inhibitors. 340,000 tested, under 10 active. AID 493005; active = well fitted inhibition curve with a large enough effect in the main read-out, with a control signal flat, not every such curve was filed as active; inconclusive = small, poorly fitted or top-dose-only effect, or effect the other way, or a change in a side signal; inactive = no such curve, though single readings can be large or run the other way; also: % of control where 0% means no effect
Target sequence (Q99816 whole entry, looked up): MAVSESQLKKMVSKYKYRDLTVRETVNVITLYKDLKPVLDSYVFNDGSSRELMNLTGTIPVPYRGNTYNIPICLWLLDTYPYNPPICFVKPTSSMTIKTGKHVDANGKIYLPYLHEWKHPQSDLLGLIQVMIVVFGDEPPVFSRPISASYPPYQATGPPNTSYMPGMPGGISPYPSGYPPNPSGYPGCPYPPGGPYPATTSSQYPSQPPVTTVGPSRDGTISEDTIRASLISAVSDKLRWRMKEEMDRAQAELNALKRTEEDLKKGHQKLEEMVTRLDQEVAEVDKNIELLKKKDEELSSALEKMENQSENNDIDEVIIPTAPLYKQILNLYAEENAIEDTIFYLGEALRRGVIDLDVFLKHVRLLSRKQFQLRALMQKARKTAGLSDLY
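Fluorescence polarization binding of Tsg101 binding domain (10 uM final) to FITC-labeled PTAP peptide (50 nM final) in HEPES pH 7.5 buffer with NaCl, Tween 20, EDTA, TCEP. Compounds added before peptide; binding 20 min at RT.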
MCF10A rerep = DNA re-replication induction in MCF 10a cells; MCF 10A DNA re-replication, Hoechst nuclear intensity, 48 h; Potency, µM (doses to about 46.1 µM), inactives show at the top dose activity, positive = re-replication, most hits filed as activators; 2.9% of 350,000 active; also: % of control where 0% means no effect; nearly all actives have a fitted effect of over 50% in size
SW480 rerep = induces DNA re-replication in SW480 colon adenocarcinoma cells; SW480 DNA re-replication, Hoechst DNA content imaging, 48 h; Potency, µM (highest dose often 46.1 µM), without a hit: top-dose re-replication activation, actives largely listed as activators; 1.8% of 340,000 active; also: % of control where 0% means no effect; nearly all actives have a fitted effect of over 55% in size
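Per well, 250 cells were exposed to pinned compound for 48 hr. Nuclear DNA was visualised with Hoechst (40 min, 37 C) and total object intensity recorded by fluorescence scanning.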
KB-V1 MDR tox = KB-V1 MDR subline cytotoxicity. KB-V1 MDR cells viability, CellTiter-Glo, 72 h. 3.4% of 400,000 active. Potency, µM (doses to about 46.1 µM), usual class: cytotoxic; also: % is scaled to controls: 0 for no effect and ±100 for the full control effect; nearly all actives have a fitted effect of over 60% in size
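Cytotoxicity toward P-gp-expressing KB-V1 cells was determined as loss of CellTiter-Glo luminescence after 72 h at 37 degrees C. Compounds were tested in quantitative HTS format across a concentration range, with curves fitted to normalized data.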
The depositor's hits bear a star; i = inactive; ? = inconclusive; · = not tested or not shown. In the library only some 6.6% were active in any assay of this set; here they are far more common. Unless noted, calls follow the shape of the dose curve; as a rule, active = well fitted curve in the direction sought with a large enough effect; inconclusive = small, poorly fitted or top-dose-only effect, or another doubt; inactive = no such curve, though single readings can be large; an effect the other way counts as inactive or inconclusive. Potency is read from the fitted curve at half-maximal effect.

SMILES	KB-3-1 tox	RGS4 inhibitor	PTAP TSG101 blk	MCF10A rerep	SW480 rerep	KB-V1 MDR tox
CCCCCCc1cc2cc(S(=O)(=O)c3ccc(Cl)cc3)c(=O)oc2cc1O	?	-18.3%	0.2%	?	20.6µM*	i
O=C(Cc1ccc(S(=O)(=O)N2CCOCC2)s1)Nc1cc(C(F)(F)F)cc(C(F)(F)F)c1	?	5.9%	-2.4%	20.6µM*	?	i
COc1cc(NC(=O)c2cccs2)c(OC)cc1NC(=O)CCC(=O)Nc1ccc2ncccc2c1	i	?	0.6%	20.6µM*	?	i
COc1cccc(CNC(=O)c2cccc(S(=O)(=O)N3CCN(Cc4ccccc4)CC3)c2)c1	i	-16.9%	-1.3%	5.9%	-2.9%	14.6µM*
Cc1[nH]c2ccccc2c1C(=O)COC(=O)c1c(-c2ccccc2Cl)noc1C	i	9.7%	-2.4%	?	2.1%	i
O=C(Nc1ccc(Cl)cc1Cl)c1cc(S(=O)(=O)N2CCC3(CC2)OCCO3)ccc1F	·	-0.5%	·	·	·	·
O=C(Nc1ccc(Cl)c(NC(=O)c2cccs2)c1)c1ccco1	i	2.1%	-11.2%	17.1%	3.4%	i
COc1ccc(OC)c(NC2=C(c3ccccc3)C(=O)c3ccccc32)c1	·	-9.3%	·	·	·	·
Cc1cccc(N2CCN(C(=O)c3cnn(-c4ccccc4)c3C3CCN(C(=O)OC(C)(C)C)CC3)CC2)c1C	?	2.8%	·	·	·	i
CC(=O)NC(C)c1ccc(Cl)c(Cl)c1 (stereo unspecified)	i	-28.3%	-8.0%	?	3.8%	i
CNC(=O)COC(=O)/C=C/c1nc2ccccc2s1	i	7.6%	-3.1%	0.651µM*	?	i
O=C(Cn1nnc(-c2ccccc2-n2cnnn2)n1)c1ccccc1	i	8.2%	-3.4%	18.4µM*	-20.1%	i
CCCn1c(=O)n(-c2ccccc2)c(=O)c2sc3ccccc3c21	i	22.8%	·	·	·	i
O=S(=O)(c1ccc(NC(=S)NN=Cc2ccccc2O)cc1)N1CCCCC1	i	-27.8%	0.6%	14.9%	?	7.31µM*
Oc1c(C(Nc2nccs2)c2ccc(C(F)(F)F)cc2)ccc2cccnc12 (stereo unspecified)	?	-10.7%	-1.9%	?	1.3µM*	?
Cc1cc2ncc(C(N)=O)cn2n1	i	16.9%	-11.1%	29.4%	4.11µM*	i
CCOC(=O)c1cc(OCc2csc(-c3ccccc3)n2)cc(C(=O)OCC)c1	i	·	·	·	·	i
CC1CCCN(CCCNC(=O)c2coc3nc4ccccc4nc23)C1 (stereo unspecified)	i	-20.8%	3.8%	21.4%	-4.5%	?
Nc1ccc(-c2nc3ccc(N)cc3[nH]2)cc1	i	-13.0%	-0.4%	-0.5%	4.8%	i
O=C(Nc1cccc(C(F)(F)F)c1)C1CCCN(S(=O)(=O)c2cccc3nonc23)C1 (stereo unspecified)	i	-15.2%	·	·	·	i
O=C(CCn1cccc1)NCc1ccccc1	i	-45.3%	-0.8%	-5.9%	11.9%	i
CC(=O)Nc1ccc(N2C(C(C)=O)=NN(c3ccc(Cl)cc3)C2c2sccc2C)cc1 (stereo unspecified)	i	-4.6%	-2.2%	23.1µM*	?	?
Cc1ccccc1NC(=O)CC1S/C(=N/c2nccs2)N(C)C1=O (stereo unspecified)	i	-6.2%	0.4%	-0.9%	-3.8%	i
COc1ccc(CNC(=O)NC2CCCCC2)cc1	i	19.1%	-9.1%	3.66µM*	18.4µM*	i
Cc1cc(=O)n2c(sc3ccccc32)c1C#N	i	5.2%	-2.0%	?	23.1µM*	i
SMILES	KB-3-1 tox	RGS4 inhibitor	PTAP TSG101 blk	MCF10A rerep	SW480 rerep	KB-V1 MDR tox
CC(C)(C)N(NC(=O)c1ccccc1)C(=O)c1ccc(C(=O)N(NC(=O)c2ccccc2)C(C)(C)C)cc1	i	-18.0%	-2.7%	-0.4%	-80.0%	i
COc1ccc(CNC(=O)C2CC(c3ccc(F)cc3)=NO2)cc1 (stereo unspecified)	i	6.6%	-5.8%	?	-3.6%	i
COc1cccc(Cn2c(=O)n(Cc3ccco3)c(=O)c3oc4ccccc4c32)c1	·	11.9%	·	·	·	·
O=Nc1ccc2oc(=O)ccc2c1	·	5.97µM*	·	·	·	·
O=C(Nc1ccc2c(c1)OCO2)Nc1nnc(-c2ccncc2)s1	i	·	·	·	·	i
COc1ccc(NC(=O)CSc2nc3ccccc3nc2N2CCC(C)CC2)cc1	·	-18.1%	·	·	·	·
CCCCn1c(-c2csc3c2CCC(C)C3)n[nH]c1=S (stereo unspecified)	20.6µM*	?	-16.7%	21.0%	15.4%	14.6µM*
CCc1cccc(NC(c2nnc(-c3ccccc3)o2)c2ccc(F)cc2Cl)c1 (stereo unspecified)	i	?	·	·	·	i
COc1ccc(CCNc2ncnc3cc(OC)c(OC)cc23)cc1OC	i	-18.2%	-1.2%	10.0%	?	20.6µM*
Cc1nc2c(C)cccn2c1C(=O)c1ccccc1	?	-3.0%	-3.7%	-3.0%	-4.4%	25.9µM*
Cc1nn2c(-c3ccccc3)nnc2c2ccccc12	?	-14.1%	-6.7%	0.4%	-2.0%	5.8µM*
CCOc1ccccc1NC(=O)c1nc2nc(C)cc(C(F)F)n2n1	·	-14.7%	·	·	·	·
CCOc1ccccc1-c1nc(CN2CCN(C(=O)c3ccco3)CC2)c(C)o1	i	-18.7%	-0.4%	1.3%	-6.1%	i
COc1cc(NC(=O)c2ccc(C)cc2)ccc1NC(=O)c1cc2ccccc2o1	i	11.1%	-3.6%	23.9%	3.0%	i
Cn1c(CCNC(=O)c2ccccc2)nc2cc(NC(=O)c3ccco3)ccc21	?	9.6%	-9.0%	10.1%	-0.9%	16.4µM*
Cc1cc(C)cc(NC(=O)Cn2c3ncccc3c(=O)n2-c2ccc(C)c(C)c2)c1	·	-0.7%	·	·	·	·
COc1ccc(OC)c(CCNC(=O)c2nn(C)c3c2CSc2ccccc2-3)c1	·	-0.5%	·	·	·	·
CC(NC(=O)c1cc2sccc2n1C)c1ccc2c(c1)OCCO2 (stereo unspecified)	?	-10.6%	1.1%	?	-4.2%	20.6µM*

Compound activity (PubChem BioAssay)
